NPR1 antag: blocks ANP-stimulated signaling of human Npr1 receptor | P16066 | HEK293 hNpr1 GloSensor cGMP, ANP-stimulated luminescence | Potency, µM (doses to about 46.3 µM), for inactives: at the top dose activity change, negative = inhibition, hits mostly inhibitors | 1.6% of 76,000 active; further: on the % scale 0 is the no-effect control and ±100 the full control effect; nearly all actives have a fitted effect of over 60% in size
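Compound pre-incubated 30 min at room temperature on GloSensor-loaded HEK293 cells stably carrying hNpr1 and the pGS-40F cGMP biosensor. Stimulation uses hNppA at 0.1 nM final; luminescence is taken at baseline and 20 min post-agonist.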
FLuc inh: Photinus pyralis luciferase inhibition. purified P. pyralis luciferase, luminescence, biochemical. P08659. 2.5% of 76,000 active. Potency, µM (series often up to 115 µM), actives largely listed as inhibitors. AID 1347043; active means well fitted curve in the direction sought with a large enough effect; inconclusive means small, poorly fitted or top-dose-only effect, or another doubt; inactive means no such curve, though single readings can be large; an effect the other way counts as inactive or inconclusive; further: on the % scale 0 is the no-effect control and ±100 the full control effect; nearly all actives have a fitted effect of over 65% in size
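Purified 10nM P. pyralis luciferase with 10uM D-luciferin and 10uM ATP in 50mM Tris acetate pH 7.5, 10mM Mg acetate, 0.01% Tween-20, 0.05% BSA. qHTS titration; luminescence read by CCD imager.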
HEK293 tox: kills HEK 293 cells | Potency, µM (highest dose often 115 µM), for the others: top-dose activity change, negative = cytotoxicity, usual class: inhibitors | 6.6% of 94,000 active | HEK 293 viability, ATP luminescence (CellTiter-Glo), 48-72 h; active means well fitted curve in the direction sought with a large enough effect; inconclusive means small, poorly fitted or top-dose-only effect, or another doubt; inactive means no such curve, though single readings can be large; an effect the other way counts as inactive or inconclusive; further: on the % scale 0 is the no-effect control and ±100 the full control effect; nearly all actives have a fitted effect of over 60% in size
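Viability of HEK 293 cells, plated at 250 cells/well, was judged by cellular ATP after compound treatment for 48 or 72 hr. Luminescence was imaged 10 min after CellTiter-Glo addition at room temperature.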
3T3 cytotox: NIH 3T3 cell cytotoxicity. NIH 3T3 viability, CellTiter-Glo ATP luminescence, 48-72 h. Potency, µM (highest dose often 96.7 µM), inactives show top-dose activity change, negative = cytotoxicity, hits mostly inhibitors. 4.3% of 94,000 active; active means well fitted curve in the direction sought with a large enough effect; inconclusive means small, poorly fitted or top-dose-only effect, or another doubt; inactive means no such curve, though single readings can be large; an effect the other way counts as inactive or inconclusive; further: on the % scale 0 is the no-effect control and ±100 the full control effect; nearly all actives have a fitted effect of over 55% in size
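Cytotoxicity is measured as loss of cellular ATP: NIH 3T3 cells (400/well) are exposed to compound for 48 or 72 hr at 37 °C, then CellTiter-Glo luminescence is imaged after 10 min at room temperature.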
Npr1 antag conf: confirmation of human Npr1 natriuretic peptide receptor antagonists | shares compounds with NPR1 antag | HEK293 hNpr1 cGMP GloSensor luminescence, ANP-stimulated | Potency, µM (titrated, usually from 57.6 µM), without a hit: at the top dose activity change, negative = inhibition, most hits filed as inhibitors | 76% of 1,400 active; further: nearly all actives have a fitted effect of over 70% in size
Npr2 selectivity: antagonizes human Npr2, subtype selectivity check. shares compounds with NPR1 antag. HEK293 hNpr2 GloSensor cGMP luminescence, CNP-stimulated. Potency, µM (series often up to 57.6 µM), without a hit: at the highest dose activity change, negative = inhibition, most hits filed as inhibitors. 67% of 1,400 active. AID 1347046; further: nearly all actives have a fitted effect of over 70% in size
FLuc inh counter: FLuc enzyme inhibition, Npr1 counter-screen. shares compounds with NPR1 antag. 0.7% of 1,400 active. Potency, µM (series often up to 57.6 µM), for inactives: at the highest dose activity change, negative = inhibition, most hits filed as inhibitors. AID 1347047. purified FLuc enzyme, luminescence, Km substrate; active means well fitted curve in the direction sought with a large enough effect; inconclusive means small, poorly fitted or top-dose-only effect, or another doubt; inactive means no such curve, though single readings can be large; an effect the other way counts as inactive or inconclusive; further: 0% is about no effect
GloSensor cGMP: control cell line activity, Npr1 antagonist counter-screen. Potency, µM (highest dose often 57.6 µM), inactives show at the top dose activity change, negative = inhibition, most hits filed as inhibitors. 69% of 1,400 active. shares compounds with NPR1 antag. HEK293 GloSensor cGMP, SNP-stimulated, luminescence; further: on the % scale 0 is the no-effect control and ±100 the full control effect; nearly all actives have a fitted effect of over 70% in size
The depositor's hits bear a star; i = inactive; ? = inconclusive; · = no result given; [ ] = remark or other dose. The list is not random: actives were taken first. Their share in the collection is about 11%. Unless noted, the call rests on the fitted dose curve. Potency means the concentration at half of the fitted maximal effect.

SMILES	NPR1 antag	FLuc inh	HEK293 tox	3T3 cytotox	Npr1 antag conf	Npr2 selectivity	FLuc inh counter	GloSensor cGMP
COc1ccc(CC(=O)N2CCC(Cc3nc(-c4ccc(OC)cc4)no3)CC2)cc1	2.8µM*	i	?	?	3.1µM*	3.4µM*	-2%	3.4µM*
CCN1CCN(C(=O)c2cc(-c3cc(Cl)cc(Cl)c3)c3nncn3n2)CC1	·	·	-7%	?	·	·	·	·
COc1cccc(-c2ccc(C(=O)NCCNC(C)=O)cc2)c1	·	·	-24%[172 µM]	-14%[138 µM]	·	·	·	·
CCOc1ccccc1C(=O)N1CCc2[nH]nc(C(=O)NCCCc3ccccc3)c2C1	?	i	22µM*	?	24µM*	?	4%	19µM*
COc1ccc(Cl)cc1-c1ccc2c(n1)CN(CCOc1ccccc1)C(=O)CO2	22µM*	i	100µM*	?	35µM*	35µM*	1%[86.2 µM]	31µM*
CCc1cccc(NC(=O)Cn2c(-c3ccc(F)cc3)nc(C)c(CCO)c2=O)c1	-11%	i	?	?	·	·	·	·
COc1cccc(-c2ccc(CN3CCCC(NC(C)=O)C3)cc2)c1 (stereo not drawn)	·	·	?	-41%	·	·	·	·
CCOC(=O)C1=CN(CC(=O)Nc2ccc(C)cc2C)S(=O)(=O)N=C1C	-11%	i	-16%	-26%	·	·	·	·
CN(C)c1ccc(CN2CCCC3(CC(c4cccc(C(F)(F)F)c4)=NO3)C2)cc1 (stereo not drawn)	-3%	i	?	?	·	·	·	·
CCCCCN(CCC(=O)NCc1ccc2c(c1)OCO2)C(=O)c1cc(C)oc1C	13µM*	i	?	32µM*	?	?	2%	1%
CCOC(=O)c1ccc(NC(=O)N2Cc3[nH]cnc3C[C@H]2c2nc(-c3cccc(C)c3)no2)cc1	-30%	?	?	?	·	·	·	·
Cc1cccc(-c2nc(Cn3c(-c4ccc(F)cc4)nc(C)c(CCO)c3=O)c(C)o2)c1	4%	i	i	3%	·	·	·	·
O=C1NC(=NC2CCCC2)C2(CCCN(Cc3cccnc3)C2)N1c1cc(F)cc(F)c1 (stereo not drawn)	·	·	2%	25µM*	-16%	0%	3%	-8%
Cc1cccc(-c2noc([C@@H]3Cc4nc[nH]c4CN3Cc3cccc(C#N)c3)n2)c1	-6%[70.6 µM]	i	?	?	·	·	·	·
O=C(Nc1ccccc1)N1CCC(C(=O)N2CCCC(c3nc4ncccc4[nH]3)C2)CC1 (stereo not drawn)	·	·	-10%	-17%	·	·	·	·
CSc1ccc(-c2cccc(C(=O)NCCNC(=O)c3ccc(Cl)cc3)c2)cc1	·	·	-27%	?	·	·	·	·
O=C(c1ccc(OC(F)(F)F)cc1)N1CCN(c2cc(-c3ccc(Cl)cc3)[nH]n2)CC1	11µM*	i	32µM*	18µM*	19µM*	22µM*	3%	19µM*
CN1CCCC1COc1ccc2c(n1)CN(Cc1ccc(C(F)(F)F)cc1)C(=O)CO2 (stereo not drawn)	-2%[70.6 µM]	i	?	?	·	·	·	·
Cc1cc(=O)n(CC(=O)Nc2ccc(F)cc2)c(-c2ccc(F)cc2)n1	-21%	i	?	-7%	·	·	·	·

Screens as filed in PubChem BioAssay.
